Compounds with a hit are over-represented: about 11% of the library has one in this group of screens.
HP1b chromo inh = blocks HP1-beta chromodomain binding to methylated histone tails; actives 0.56% (n = 390,000); P83916; AlphaScreen HP1-beta / biotin-H3K9me3 peptide binding; Potency, µM (top dose mostly 114 µM), without a hit: top-dose activity change, negative = inhibition, hits mostly inhibitors; note: potency is the fitted concentration of half-maximal effect; nearly all actives have a fitted effect of over 70% in size
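Compound inhibition of the preformed complex between 50 nM HP1-beta and 50 nM biotinylated H3K9me3 peptide was read by AlphaScreen. Buffer was PBS pH 7.4 with 0.01% Tween-20. Incubations ran 30 min at room temperature, with 10 ug/mL donor/acceptor beads.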
PI5P4K alpha inh = blocks human PI5P4K alpha kinase activity. actives 1.2% (n = 330,000). P48426. AID 652105. PI5P4Kalpha enzyme, ADP-Glo luminescence, 60 min; stronger effect = lower value. max response, %; active = max response of -50% or lower; inconclusive = between -30% and -50%; inactive = -30% or higher; note: value at the top dose of about 77 µM; % is set by controls: 0 for no effect and ±100 for the full control effect
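PI5P4Kalpha ADP-Glo assay; 5 microM ATP final; 60 min RT reaction; HEPES pH 7.4/EGTA/CHAPS, 5% DMSO; controls lacking substrate or enzyme; luminescent end-point.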
JMJD2A Tudor inh = JMJD2A Tudor domain (human) inhibition; O75164; AlphaScreen JMJD2A-Tudor / H3K4me3 peptide binding; AID 504339; actives 4.4% (n = 390,000); Potency, µM (series often up to 114 µM), without a hit: at the top dose activity change, negative = inhibition, actives largely listed as inhibitors; note: potency is the fitted concentration of half-maximal effect; % is set by controls: 0 for no effect and ±100 for the full control effect; nearly all actives have a fitted effect of over 50% in size
G9a inh = G9a (human) methyltransferase inhibition | AID 504332 | actives 8.8% (n = 350,000) | G9a H3K9 monomethylation, AlphaScreen, 2 h | Q96KQ7 | Potency, µM (series often up to 102 µM), for the others: at the highest dose activity, negative = inhibition, most hits filed as inhibitors; note: potency is the fitted concentration of half-maximal effect; % is set by controls: 0 for no effect and ±100 for the full control effect; nearly all actives have a fitted effect of over 75% in size
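G9a (20 nM) preincubated 15 min RT with compounds, then 500 nM biotinylated H3K9 peptide and 20 uM SAM added; 2 h RT reaction. Monomethyl-H3K9 product detected by AlphaScreen with anti-H3K9me1 antibody, streptavidin donor and anti-rabbit IgG acceptor beads.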
BAZ2B inh = BAZ2B (human) inhibition | Q9UIF8 | AlphaScreen BAZ2B-H3K14Ac peptide displacement | Potency, µM (top dose mostly 114 µM), without a hit: at the highest dose activity change, negative = inhibition, hits mostly inhibitors | actives 4.4% (n = 360,000); note: potency is the fitted concentration of half-maximal effect; % is set by controls: 0 for no effect and ±100 for the full control effect; nearly all actives have a fitted effect of over 60% in size
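Compounds, titrated to a top concentration of 110 uM, were incubated 30 min at room temperature with preformed BAZ2B/acetyl-K14 H3 peptide complex (50 nM each). Proximity signal was measured by AlphaScreen after 20 min with beads.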
L3MBTL1 block = blocks human L3MBTL1 | AlphaScreen L3MBTL1–H3K9me1 peptide binding | actives 0.66% (n = 230,000) | Potency, µM (top dose mostly 57.1 µM), inactives show at the top dose activity, negative = inhibition, actives largely listed as inhibitors | Q9Y468 | AID 485360; note: potency is the fitted concentration of half-maximal effect; % is set by controls: 0 for no effect and ±100 for the full control effect; nearly all actives have a fitted effect of over 60% in size
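AlphaScreen proximity signal between nickel-chelate acceptor and streptavidin donor beads (final 10 ug/mL) reports binding of 50 nM L3MBTL1 to 75 nM biotin-H3 K9me1 peptide; complex incubated with compounds 30 min at room temperature; cefsulodin titration as control.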
* hit, by the source's call; ? = inconclusive; . = no result given; ! = not confirmed by another sample; [ ] = another dose, or the depositor's remark. Unless noted, calls come from the whole dose curve; as a rule, active = well fitted inhibition curve with a large enough effect; inconclusive = small, poorly fitted or top-dose-only effect; inactive = no such curve, though single readings can be large or run the other way.

SMILES | HP1b chromo inh | PI5P4K alpha inh | JMJD2A Tudor inh | G9a inh | BAZ2B inh | L3MBTL1 block
Cc1ccc(C)c(NC(=O)CSc2ncc3c(n2)-c2ccccc2N(Cc2ccccc2C)S3(=O)=O)c1 | 26% | . | 1% | -1%[59 µM] | -14% | .
C#CCOCCOCCOCCNc1nc(N2CCOCC2)nc(N2CCN(C(=O)Cn3cc(CC(C)O)nn3)CC2)n1 (stereo not given) | 22% | 7 | -18% | 79µM* | -14% | 5%
CC(=O)Nc1ccccc1-c1ccccc1[N+](=O)[O-] | 18%[57 µM] | -3 | -1% | . | . | .
O=C(Cc1csc(-c2cccc(Cl)c2)n1)Nc1cccc(S(=O)(=O)NC2=NCCC2)c1 | 16% | -7 | -24% | 14µM* | 0% | 4%
CC(C)CN(C(=O)COC(=O)C(C)N1C(=O)c2ccccc2C1=O)c1c(N)n(Cc2ccccc2)c(=O)[nH]c1=O (stereo not given) | 12% | -4 | -1% | 35µM* | 3% | 5%
Cc1ccc(C)c(NC(=O)CN2CCN(C3CCCCC3)C(=O)C2=O)c1 | 29% | . | -2% | 1%[12.7 µM] | -11% | .
CCN(CCCNS(=O)(=O)c1ccc2c(c1)CCN2C(C)=O)c1cccc(C)c1 | -20% | -1 | 22µM* | ? | ? | -22%
O=C(O)CN1C(=O)/C(=C2\C(=O)N(Cc3ccccc3Cl)c3ccccc32)SC1=S | -36% | -1 | ? | 14µM* | ? | .
CCN1CCN(Cc2ccc(NC(=O)c3cc(NC(=O)c4cc(-c5ccc(OC)cc5)n[nH]4)cc(OC)c3)cc2C(F)(F)F)CC1 | -16% | -67* | ? | ? | ? | .
O=C(Nc1ccc(F)cc1)c1ccc(-n2cnc3cccnc32)cc1 | 47% | . | -1% | -1%[59 µM] | -12% | .
C[n+]1ccc(C(=O)Nc2ccccc2Cl)cc1 | -2% | -3 | ? | 25µM* | ? | ?
CCOc1ccc(-c2c(C)sc3nc[nH]c(=O)c23)cc1 | 48% | -11 | 89µM* | 10% | 0% | -1%
CC1CCN(C(=O)COC(=O)c2ccc3c(c2)C(=O)N(Cc2ccco2)C3=O)CC1 | 28% | 10 | -14% | 56µM* | -13% | -10%
CN1C(=O)/C(=C/c2ccccc2OCc2ccccc2F)NC1=S | 9% | -2 | -20% | 5% | -4%[57.1 µM] | 1%
COc1ccccc1Cn1c(=S)[nH]c2cc(C(=O)NCCN(C)C)ccc2c1=O | 15% | 3 | -19% | 45µM* | -14% | .
CCOc1ccccc1C(=O)N1CCc2cc(OC)c(OC)cc2C1COc1ccc2c(C)cc(=O)oc2c1 (stereo not given) | 3% | . | -20% | ? | -13% | .
COc1ccc(-c2ccc3c(N)c(C(=O)NCc4ccc(Cl)cc4)sc3n2)cc1 | 53% | . | -17% | 2%[59 µM] | 1% | .
O=C(CN(Cc1ccco1)C(=O)c1cc(=O)[nH]c2ccccc12)Nc1ccccc1Br | 17% | -4 | -10% | 13%[59 µM] | 0% | -2%
COCC(=O)N1CCC2(CC1)CCN(C(c1ccccc1)c1ccccc1)CC2 | . | . | . | 8%[12.7 µM] | . | .
Cc1cc(C)cc(Nc2cc(=O)n(C3CCCCC3)c(=O)[nH]2)c1 | -9% | -3 | -19% | 7%[59 µM] | -7% | -1%
CC1=C/C(=C\c2ccc(Br)o2)C(=O)O1 | ? | ? | 40µM* | ? | 32µM* | 8.9µM*
O=C(CSc1nnc(-c2ccc3c(c2)OCO3)n1-c1ccccc1)c1ccccc1 | 17% | -4 | -3% | -2%[59 µM] | -3% | 3%
COc1ccccc1OCCCCn1c(-c2ccc(Cl)cc2)nc2ccccc2c1=O | 46% | . | 10% | -20%[59 µM] | 6% | .
C[c-]1[c-](C)[c-](C)[c-](C)[c-]1C.[Fe].c1cc2nccc(N3CCCC3)[c-]2c1 (stereo not given) | 18µM*! | ? | 45µM* | ? | 40µM* | .
CN(C)c1ccc(/C=N/N2CCN(c3ccccn3)CC2)cc1 | 6% | -3 | -28% | 13µM* | -28% | -18%
COc1cccc(N2CCN(C(=O)c3ccc4c(=O)n(CCc5ccccc5)c(=O)[nH]c4c3)CC2)c1 | 35% | . | -9% | 1%[59 µM] | -2% | .
COc1ccc(C(=O)NCC(c2cccnc2)N2CCc3ccccc32)cc1 (stereo not given) | 22% | . | -22% | ? | -2% | .
Cn1cnnc1SCC(=O)Nc1cc(C(=O)O)cc(C(=O)O)c1 | 35% | . | -17% | -2%[59 µM] | 0% | .
CC(C(=O)Nc1ccc(F)c(F)c1)N1CCN(C)CC1 (stereo not given) | 35µM* | -8 | 3.2µM* | ? | 22µM* | .

Source: PubChem BioAssay
